The values below come from PubChem BioAssay (Tox21).

Molecules are shown by their SMILES. Inconclusive results are not listed. Where a call stands in place of a potency, no number is given. Values without a mark were called inactive. The source made the active and inactive calls. The call rests on the fitted dose curve; in most records, active means well fitted cell-killing curve with a large enough effect in the repeat runs; inconclusive means weak or mixed curves, or effect the other way; inactive means flat fitted curve, though single readings scatter.

This assay is described as follows: Caspase-3/7 induction in HepG2 cells by small molecules, qHTS cell viability counter screen (AID 1346981). Further: nearly all actives have a fitted effect of over 30% in size. The settings on record: CellTiter-Fluor fluorescence, 17 h; series mostly up to 92.4 µM; activity change, negative = cytotoxicity: at the top concentration. The method, boiled down:
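Wild-type HepG2 cells (2,000/well) were allowed to settle for 5 hr at 37 C, 5% CO2, then dosed with compounds in DMSO by pin transfer. After 16 hr at 37 C, CellTiter-Fluor was added and fluorescence read 1 hr later.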
Background: qHTS replaces the single test concentration by a dilution series.
Regarding `Cc1ccc(N)cc1N`, the Potency entry is “inactive”.
Same read-out and setting: next, `CC(C)C#N`: “inactive”.
`CCN(CC)c1ccccc1`: the Potency entry is “inactive”.
Same read-out and setting: next, `CC(Oc1ccc(Cl)cc1Cl)C(=O)O` (stereo unspecified): “inactive”; `O=S(=O)(c1ccc(O)cc1)c1ccc(O)cc1`: “inactive”; `O=c1ccc(=O)[nH][nH]1`: “inactive”.
On the same count and under the same terms, next, `c1ccc2c(c1)oc1ccccc12`: “inactive”; `Nc1ccccc1C(=O)O`: “inactive”.
Same read-out and setting: next, `O=[N+]([O-])c1ccccc1`: “inactive”; `C#CCN(C)[C@H](C)Cc1ccccc1`: “inactive”.
Regarding `C=CC(N)=O`, the Potency entry was “inactive”.
In the case of `CN1C(=O)CN=C(c2ccccc2)c2cc(Cl)ccc21`, the Potency result is “inactive”.
On the same count and under the same terms, then `Clc1ccccc1Cl`, with “inactive”; and `CC1OC(C)OC(C)O1` (stereo unspecified), with “inactive”.
`CCOC(=O)c1ccccc1C(=O)OCC`: the “activity change, negative = cytotoxicity” value was 3.13%.
Consider `CC(=O)C=C(C)C`, for which the Potency entry is “inactive”.
For `Nc1ccc(Br)cc1`, the Potency result is “inactive”.
Same read-out and setting: then `O=C(NC(=O)c1c(F)cccc1F)Nc1cc(Cl)c(OC(F)(F)C(F)C(F)(F)F)cc1Cl` (stereo unspecified), with “inactive”; and `Oc1ccccc1Cl`, with “inactive”; and `C[C@]12CC[C@H]3[C@@H](CC[C@@]45O[C@@H]4C(O)=C(C#N)C[C@]35C)[C@@H]1CC[C@@H]2O`, with “inactive”.
On to `CCCCN(CC)C(=O)SCCC`, for which the Potency entry was “inactive”.
In the case of `CC(C)=C[C@@H]1[C@@H](C(=O)OCc2coc(Cc3ccccc3)c2)C1(C)C`, the Potency entry is “inactive”.
The same measure, in the same setting: next, `O=C(O)c1ccccn1`: “inactive”; `CC(C)(C)OOC(C)(C)C`: “inactive”; `C=C(C)CCl`: “inactive”.
Still for that read-out and setting: next, `O=c1n(Cl)c(=O)n(Cl)c(=O)n1Cl`: “inactive”; `BrCCBr`: “inactive”.
Same read-out and setting: then `O=C1CCCN1`, with “inactive”.
`c1ccc(-c2ccccc2)cc1`: the Potency entry is “inactive”.
With `O=NN1CCCCCCC1`, the Potency entry is “inactive”.
On the same count and under the same terms, then `NCCc1ccc(O)cc1`, with “inactive”.
